High-throughput results as filed in PubChem.
Most compounds without a hit are left out; they make up all but 4.7% or so of the library.
D1 antagonist = blocks dopamine activation of the human D1 receptor. HEK293 TREx D1 cells, calcium flux, dopamine EC80; stronger effect = lower value. 360,000 compounds, 3.2% hits. activity change, negative = inhibition, % at 10 µM; in the data active = activity change below about -30%
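Antagonism measured as reduced calcium response to an EC80 dopamine addition following 180 s compound pre-read; cells were inducible HEK293 Trex D1 plated overnight at 30 C, read kinetically at 1 cycle/sec.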
D1 PAM = enhances dopamine response at the human D1 receptor | HEK293 TREx D1 cells, calcium flux, dopamine EC20 potentiation | potentiation, % at 10 µM | 360,000 compounds, 0.036% hits; in the data active = potentiation above about 30%
TRHR ag = agonists of human TRH receptor. P34981. TRHR cells, calcium flux fluo-8, FDSS agonist mode. activation, % at 2 µM. 360,000 compounds, 0.18% hits
Target sequence (P34981 whole entry, looked up): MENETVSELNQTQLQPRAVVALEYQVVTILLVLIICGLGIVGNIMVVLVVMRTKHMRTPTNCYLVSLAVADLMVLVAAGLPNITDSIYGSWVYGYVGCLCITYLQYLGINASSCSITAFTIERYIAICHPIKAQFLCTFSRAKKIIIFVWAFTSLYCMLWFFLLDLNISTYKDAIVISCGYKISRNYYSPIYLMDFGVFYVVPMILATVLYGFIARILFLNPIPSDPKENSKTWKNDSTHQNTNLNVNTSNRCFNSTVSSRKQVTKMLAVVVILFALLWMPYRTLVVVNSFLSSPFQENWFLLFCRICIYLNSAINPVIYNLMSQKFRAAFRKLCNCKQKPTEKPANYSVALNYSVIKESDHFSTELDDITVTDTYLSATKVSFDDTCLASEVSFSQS
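Steps: seed TRHR cells overnight; add fluo-8 no-wash Ca dye, RT 30 min–1.5 h; record 10 s baseline; pin-transfer compounds; monitor fluorescence 1 cycle/s for the agonist window. Calcium increases flag candidate agonists.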
TRHR PAM = TRH receptor (human) allosteric enhancement; P34981; TRHR cells, fluo-8 calcium fluorescence, EC20 TRH enhancement; enhancement, % at 2 µM; 360,000 compounds, 0.66% hits; AID 493056; in the data active = enhancement above about 30%
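Enhancer read-out: after compound pinning and an initial kinetic agonist-mode read, an EC20 of TRH (10 nM final) was injected and fluo-8 calcium signal (Ex 480/Em 530) followed at 1 s/cycle for 100 cycles in TRHR-expressing cells.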
D1 agonist = agonists of human D1 dopamine receptor; HEK293 T-REx D1 cells, calcium flux, agonist mode; activation, % at 2 µM; 360,000 compounds, 1% hits
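Tetracycline-induced HEK293 TREx D1 cells, force-coupled to calcium signalling, were dye-loaded with a no-wash calcium kit. Compound was pin-added after a 10 s baseline. Fluorescence was read kinetically at 1 cycle/s for 180 s, with calcium rises flagged as agonism.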
Numbers stand for hits; i = inactive; nt = no result given. Cut-off read from the data, not from the text of the source, unless noted: active = activation above about 30%; inactive = the rest.

SMILES | D1 antagonist | D1 PAM | TRHR ag | TRHR PAM | D1 agonist
CCOP(=O)(OCC)c1nc(-c2ccc(Br)cc2)oc1N1CCCCC1 | -45.0 | i | i | i | i
COC(=O)c1ccc2[nH]c(CO)c(-c3ccccc3)c2c1 | i | i | i | i | i
CC(=O)c1cccc(NC(=O)CSCc2ccc(Br)cc2)c1 | -32.9 | i | i | i | i
COc1cccc(NC(=O)N2CCCC2C(=O)NC2CCCC2)c1 (stereo not given) | i | i | i | i | i
Cc1ccc(NC(=O)COc2cccc(-n3cnnn3)c2)cc1[N+](=O)[O-] | -45.5 | i | i | i | i
O=C(COc1cccc(C(F)(F)F)c1)Nc1cccnc1 | -31 | i | i | i | i
CCNC(=S)NNC(=O)c1cc(-c2cccc(OC)c2)nc2ccccc12 | i | i | i | i | i
Cc1cccc(OCCCn2c(CCNC(=O)C3CCCCC3)nc3ccccc32)c1 | i | i | i | i | i
CCCn1ncc(OC)c(Cl)c1=O | -59.4 | i | i | i | i
Cc1cc(C)n(-c2ccc(C(=O)Nc3ccc(S(=O)(=O)NCc4ccco4)cc3)cc2)n1 | -41 | i | i | i | i
CCc1ccc(NC(=O)CSCc2nc(N)nc(Nc3ccccc3CC)n2)cc1 | -36 | i | i | i | i
COc1ccc(S(=O)(=O)N(CCc2ccccc2)CC(=O)Nc2cc(C)ccc2C)cc1 | i | i | i | i | i
CC(C)N(Cc1nc(-c2ccccc2)no1)C(=O)CCCN1C(=O)c2ccccc2C1=O | -49 | i | i | i | i
O=C1CSC(c2ccc(Cl)cc2Cl)N1c1ccccn1 (stereo not given) | i | 30 | i | i | i
COc1ccc(OC)c(C2c3c(oc4ccc(C)cc4c3=O)C(=O)N2CCCN(C)C)c1 (stereo not given) | nt | i | i | i | i
COc1ccccc1NC(=O)c1nn(C)c2c1CS(=O)(=O)c1ccccc1-2 | i | i | i | i | i
Cc1ccc(Cl)cc1N1CCN(C(=O)c2ccc3nc[nH]c3c2)CC1 | i | i | i | i | i
CCOC(=O)/C(C#N)=C\c1ccc(O)c(OC)c1 | i | i | i | i | i
CC(C)C(=O)Nc1ccc(Sc2ccc(F)cc2)cc1 | -50.4 | i | i | i | i
CCCS(=O)(=O)N1CC(=O)N(c2ccc(C)cc2)C(C)(C(=O)NC2CCCCCC2)C1 (stereo not given) | i | i | i | i | i
Cc1ccc(NC(=O)COC(=O)CCc2ccc(S(=O)(=O)N3CCOCC3)cc2)cc1F | -31 | i | i | i | i
COc1ccccc1NC(=O)c1cnc(SCC(=O)N2CCOCC2)n(C)c1=O | nt | i | i | i | i
CCOc1ccc(CCNC(=O)c2cccc(NC3=NC4CS(=O)(=O)CC4S3)c2)cc1 (stereo not given) | i | i | i | 34 | i
CCCCCCN(C(=O)CCCCCN1C(=O)NC(c2ccccc2)C(C(=O)OCc2ccccc2)=C1C)C(C(=O)NCCCC)c1ccc(OCC(=O)OC)c(C(=O)OC)c1 (stereo not given) | -54.2 | i | i | i | 38.2
COc1cccc(NC(=O)C2CCCN(c3ncnc4onc(-c5ccc(F)cc5)c34)C2)c1 (stereo not given) | i | i | i | i | i
SMILES | D1 antagonist | D1 PAM | TRHR ag | TRHR PAM | D1 agonist
COc1ccc(-c2nn(-c3ccccc3)cc2/C=N/NS(=O)(=O)c2ccccc2)cc1 | i | i | i | i | i
CCN(CC)S(=O)(=O)c1ccc2c(c1)N(CC(=O)N1CCN(c3cccc(C)c3C)CC1)C(=O)CO2 | i | i | i | i | i
O=C(O)CCC(=O)N1CCN(Cc2ccc3c(c2)OCO3)CC1 | i | i | i | 30.7 | i
COc1ccc(S(=O)(=O)Nc2ccc3c(c2)N(C(C)=O)CCC3)cc1F | i | i | i | i | i
Cc1occc(=O)c1OC(=O)Nc1ccc(Cl)c(Cl)c1 | -47.3 | i | i | i | i
CCOc1ccc(N2CC(C(=O)Nc3ccccc3N3CCOCC3)CC2=O)cc1 (stereo not given) | -30 | i | i | i | i
Cc1cccc(C)c1NC(=O)CN1CCN(CCCC(c2ccc(F)cc2)c2ccc(F)cc2)CC1 | -53 | i | i | i | i
N#Cc1c(C(F)(F)F)cc(-c2ccco2)nc1SCc1ccncc1 | i | i | i | i | 36.6
COc1cc2c(cc1OC)CN(CC(=O)NC(=O)NCc1ccccc1)CC2 | i | i | i | i | i
CCn1cc(C(=O)N(C)c2cc(C)ccc2OC)c2cc(OC)c(OC)cc2c1=O | i | i | i | i | i
Cc1nn(C(C)C(=O)NC2CCCCC2)c(=O)c2c1sc1ccccc12 (stereo not given) | -34.1 | i | i | i | i
O=[N+]([O-])/C(=C\Nc1ccccc1)S(=O)(=O)c1ccccc1 | -88 | i | i | i | i
COc1cccc(CNC(=O)CCNS(=O)(=O)c2cccc3nonc23)c1 | i | i | i | i | i
Cc1cc(C)c(S(=O)(=O)Nc2cccc(-n3cnnn3)c2)c(C)c1 | i | i | i | i | i
CC1(C)CC(=O)C(C(c2ccco2)C2C(=O)CC(C)(C)CC2=O)C(=O)C1 | i | i | i | 38.6 | i
COc1ccc([C@H]2CC(=O)C=C(c3ccc(O)cc3)C2)cc1OC | -86.0 | i | i | i | i
CCOc1cccc(NC(=O)c2ccc(S(=O)(=O)N(C)C)cc2)c1 | -43 | i | i | i | i
CCC(C)c1ccccc1OCCn1ccnc1 (stereo not given) | -34.4 | i | i | i | i
CCN1CCN(C(=O)c2cc3cc([N+](=O)[O-])ccc3oc2=O)CC1 | -36.2 | i | i | i | i
Cc1nn2c(=O)cc(COC(=O)c3ccco3)nc2s1 | i | i | i | i | i
Cc1oc2cc(O)ccc2c(=O)c1Oc1ccc(F)cc1 | i | i | i | i | i
COc1ccc(C2=NCCc3cc(OC)c(OC)cc32)cc1 | -61 | i | i | i | i
Cc1ccc(C(=O)N2CCCC(CCC(=O)N3CCN(c4ccccn4)CC3)C2)cc1C (stereo not given) | -39.5 | i | i | i | i
C/C(=N\OCC(=O)OCC(=O)N(Cc1ccccc1)C(C)(C)C)c1ccc2c(c1)OCO2 | -36 | i | i | i | i
COc1ccc(N(CC(C)C)S(=O)(=O)c2nnc(NC(=O)c3cccs3)s2)cc1 | i | i | i | i | i
SMILES | D1 antagonist | D1 PAM | TRHR ag | TRHR PAM | D1 agonist
CCOC(=O)c1ccc(NC(=O)Nc2c[nH]c(=O)[nH]c2=O)cc1 | i | i | i | i | i
Fc1ccccc1Cc1noc(CN2CCN(C/C=C/c3ccccc3)CC2)n1 | -52.8 | i | i | i | i
COc1ccc(N=Cc2c[nH][nH]c2=O)cc1 | -33.2 | i | i | i | i
O=C(COC(=O)c1ccc([N+](=O)[O-])s1)Nc1ccc(F)cc1 | -38 | i | i | i | i
CC(C)(C)c1ccc(-n2ncc3c2CCCC3NC(=O)CN2CCOC2=O)cc1 (stereo not given) | -42 | i | i | i | i
CCCCn1c(CN2CCN(C(=O)OCC)CC2)nc2c1c(=O)n(C)c(=O)n2C | i | i | i | i | i
C=CCN1C(=O)/C(=C/C=C2/N(CC)c3ccc(S(=O)(=O)N(C)C)cc3N2CC)SC1=S | i | i | 45 | i | 118
Cc1nnc(SCc2cc(=O)[nH]c(Nc3nc(C)c4cc(C)c(C)cc4n3)n2)s1 | -73 | i | i | i | i
